Screens deposited in PubChem BioAssay by Broad Institute.
Hits are enriched below; roughly 3.4% of the tested compounds scored in any of these assays.
PAX8 inh HTS: lowers PAX8-driven luciferase in RMG-I cells; RMG-I TPO-luciferase reporter, SteadyGlo, 24 h; inhibition, % at 12.6 µM; actives 1.2% (n = 360,000);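 active = mean replicate inhibition at least 60% with every replicate also reaching 60%; inconclusive = only one of the two criteria is met; inactive = mean below 60% and not all replicates reaching 60%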;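 note: luciferase light reporting Pax8 driven TPO promoter activity; plate controls were median of neutral control wells for no effect and mitoxantrone controls for full effect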
LGR2 antag: blocks bursicon-induced cAMP signaling via Drosophila LGR2; HEK293 LGR2, CRE-luciferase, bursicon-stimulated, 4 h; inhibition, % at 9.99 µM; actives 0.35% (n = 380,000); AID 720647;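 active = drop in luminescence signal, shown as inhibition above about 50% in the replicate tests, limit read from the data, passing the limit was not always enough; inconclusive = probably only some replicates passing the limit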;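 note: agonist challenge used bursicon conditioned medium at about half maximal strength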
EWS-Fli block: inhibitors of EWS/Fli oncoprotein transcriptional activity | A673 NR0B1-luciferase reporter, viability-normalised | inhibition, % at 12.6 µM | actives 0.67% (n = 350,000) | AID 651661;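 active = mean inhibition of at least 50% after viability correction, with every replicate also passing that limit; inconclusive = mean reaches 50% but only one of two replicates passes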;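 note: firefly luciferase signal divided by Alamar Blue viability fluorescence both relative to DMSO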
PGC1a acetyl inh: modulators of PGC1a acetylation. U2OS PGC1a acetylation, AlphaScreen anti-acetyl-lysine; with virally co-expressed GCN5 acetyltransferase. inhibition, % at 15.6 µM. actives 0.17% (n = 350,000);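 active = every replicate shows inhibition of at least 40%; inconclusive = mean inhibition at least 40% but some replicate below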;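 note: 0% = neutral control wells and 100% = positive control wells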
SIRT5 inh: inhibitors of human sirtuin-5 desuccinylase; actives 1.1% (n = 330,000); Q9NXA8; inhibition, % at 15 µM; Purified SirT5, succinyl-peptide AMC, trypsin-coupled fluorescence; in the data active = inhibition above about 15%; inconclusive = no clear call, values can overlap the other calls
Target sequence (Q9NXA8 whole entry, looked up): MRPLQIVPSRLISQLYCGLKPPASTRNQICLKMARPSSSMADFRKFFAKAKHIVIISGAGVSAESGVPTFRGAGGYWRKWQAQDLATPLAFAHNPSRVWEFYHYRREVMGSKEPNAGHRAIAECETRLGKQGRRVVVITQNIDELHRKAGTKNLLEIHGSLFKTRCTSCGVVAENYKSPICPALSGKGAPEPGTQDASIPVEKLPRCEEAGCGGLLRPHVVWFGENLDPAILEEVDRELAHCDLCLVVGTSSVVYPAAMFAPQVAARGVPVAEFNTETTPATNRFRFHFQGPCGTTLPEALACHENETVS
Ecoli rRNA inh: selective bacterial rRNA inhibition in E. coli; GFP signal change (wild-type ribosome), % (no concentration beside the values); actives 1.6% (n = 350,000); E. coli WT GFP vs humanized-ribosome RFP mutants, fluorescence, 24 h; hits give low values; DMSO median 0, no signal -100;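 active = significant combined selectivity score with lowered wild-type GFP, culture density cut under 30%, mutant RFP and density less affected; inactive = any of these conditions unmet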
Starred values were filed as active, the others as inactive; ? = inconclusive; . = not tested or not shown.

SMILES	PAX8 inh HTS	LGR2 antag	EWS-Fli block	PGC1a acetyl inh	SIRT5 inh	Ecoli rRNA inh
O=C(O)c1ccc(N/N=C/c2cn(Cc3ccc(F)cc3)c3ccccc23)cc1	-172	-15	-33	11	-10	-34*
CCN(CC)CCN(C(=O)c1ccc2ccccc2c1)c1nc2ccc(OC)cc2s1	5	-6	.	.	-3	-19*
Cc1ccccc1-c1nn[nH]n1	-2	.	.	0	.	.
O=C1/C(=C/c2ccccc2[N+](=O)[O-])COc2ccccc21	61*	91*	28	-121	0	-6
COC(=O)c1cc(OC)c(OC)cc1NC(=O)C(C)Sc1ccc(C)cc1 (centres undefined)	.	-7	14	-9	-1	-26*
C[C@H]1CN([C@@H](C)CO)C(=O)c2cc(NS(=O)(=O)c3ccc(F)cc3)ccc2O[C@@H]1CN(C)Cc1ccc(Cl)c(Cl)c1	-3	15	10	-10	0	-4
O=C(N/N=C/c1cccc([N+](=O)[O-])c1)c1cc(-c2ccc3c4c(cccc24)CC3)n[nH]1	-5	-32	-10	8	-4	3
COC(=O)c1ccccc1NC(=O)N1CCN(c2ccc(OC)cc2)CC1	-9	0	4	.	-3	-26
CN(CC(=O)N1CCN(C2CCCCC2)CC1)S(=O)(=O)c1cccc2nsnc12	.	-9	.	.	22*	3
COc1cccc(S(=O)(=O)N[C@H]2CC[C@@H](CC(=O)NCc3ccc(Cl)cc3)O[C@H]2CO)c1	17	3	-11	-1	0	-7
O=C(c1cc(COc2ccc(F)cc2Cl)on1)N1CCSCC1	-167	-74	.	5	-9	-37*
C[C@@H]1CCCCO[C@@H](CN(C)S(=O)(=O)c2cn(C)cn2)[C@@H](C)CN([C@H](C)CO)C(=O)c2cc(NC(=O)c3ccccc3)ccc2O1	6	6	-13	-3	-19	3
Cc1cccc2c(=O)cc(C)n(CC(N)=O)c12	-3	-2	-3	-6	-4	-28*
O=C(O)Cn1c(SC2CCCCC2)nc2ccccc21	.	.	.	4	.	.
CCOc1ccc2nc(SCC(=O)Nc3cc(C)on3)c(C)cc2c1	9	6	0	.	81*	-1
O=C(CSc1nc2scc(-c3ccccc3)c2c(=O)[nH]1)N1CCCCC1	-10	0	2	3	3	-35*
O=C(NNC(=O)c1cnccn1)c1ccc(Cl)cc1	-17	-13	10	.	-7	-39*
O=C1C=C(Nc2ccc(O)cc2)CC(c2ccco2)C1 (centres undefined)	16	.	.	12	.	.
Cc1ccccc1S(=O)(=O)N1CCCCN2[C@@H](CO)[C@H](c3ccc(-c4cccc(F)c4)cc3)[C@@H]2C1	43	1	18	-7	18*	-32
Cc1cccc(-c2ccc([C@@H]3[C@@H](CO)N4CCCCN(S(=O)(=O)c5ccccc5F)C[C@H]34)cc2)c1	-11	48	1	-2	21*	-49
CC[C@@H](C)[C@H](CNC)NC[C@@H](Cc1cccc2ccccc12)NCCc1cccc(C(F)(F)F)c1	103*	14	45	.	.	-59
O=C1N[C@@H](Cc2c[nH]c3ccccc23)COC(=O)[C@H](Cc2ccc(F)cc2)C/C=C\C[C@H]1CC(=O)N(CCO)Cc1ccccc1	12	15	3	.	.	9
Clc1cccc(OCCOCCN2CCNCC2)c1Cl	1	14	-2	-6	-4	-16*
C[C@@H]1CN([C@H](C)CO)C(=O)c2cc(NC(=O)Nc3ccc4c(c3)OCO4)ccc2O[C@@H](C)CCCCO[C@H]1CN(C)Cc1ccc(Cl)c(Cl)c1	.	1	4	-2	-4	-3
Cc1ccc(S(=O)(=O)NCC[C@H]2CC[C@@H](NC(=O)Nc3cccc(F)c3)[C@H](CO)O2)cc1	13	1	0	3	-1	-1
SMILES	PAX8 inh HTS	LGR2 antag	EWS-Fli block	PGC1a acetyl inh	SIRT5 inh	Ecoli rRNA inh
Cc1ccccc1-c1ccc([C@@H]2[C@H](CO)N3CCCCN(S(=O)(=O)Cc4ccccc4)C[C@@H]23)cc1	-24	0	57*	-12	.	-58
CN(c1ccccc1)S(=O)(=O)c1ccc(C(=O)NCc2ccc(F)cc2)cc1	27	-4	14	3	-2	-22
CC(C)N(CCc1ccncc1)C(=S)Nc1cccc(Cl)c1	-1	-20	7	-13	-3	-17*
Cc1ccc(NC(=O)CNC(=O)c2ccc(OC(F)F)cc2)cc1S(=O)(=O)N1CCCCCC1	6	5	11	.	1	-23*
CCOCCCNc1nc2c(c(=O)n(C)c(=O)n2C)n1CCCc1ccccc1	24	.	.	40*	.	.
CC(=O)N1[C@H](CO)[C@@H](c2ccccc2)C12CN(C(=O)Nc1ccccc1F)C2	.	-3	.	.	3	1
Cn1c(=O)c(Nc2ccc(O)cc2)c2c3c(cccc31)C(=O)c1ccccc1-2	83*	4	-12	.	.	-12
Cc1ccc(C(=O)N2CCN(c3ncccn3)CC2)cc1	-9	-8	2	80*	-2	-2
CCC(=O)N1CC2(C1)CN(Cc1cccc(Cl)c1)[C@H](CO)c1[nH]c3cc(OC)ccc3c12	.	.	.	.	.	-6
COC(=O)[C@H]1[C@H](CO)[C@H]2Cn3c(ccc(-c4ccncc4)c3=O)[C@H]2N1CC1CCCC1	.	13	0	4	2	-2
O=C(CN1C(=O)C2CCCCC2C1=O)Nc1cccc(C(F)(F)F)c1 (centres undefined)	-31	-10	0	1	.	-15*
CC(C)Sc1nc2ccc(Br)cc2[nH]1	-25	-17	-32	1	-4	8
COc1ccc2c3c(n(C)c2c1)[C@H](CO)N(C(=O)CN(C)C)CC31CN(C(=O)CN(C)C)C1	.	.	.	.	.	0
C=CCNC(=O)N1c2ccccc2Sc2ccccc21	9	-2	8	13	-2	-24*
COCC#Cc1cnc2c(c1)C(=O)N([C@H](C)CO)C[C@@H](C)[C@@H](CN(C)C(=O)c1ccc(F)cc1)O2	.	30	-10	-16	0	1
CCn1c(Cc2ccccc2)n[nH]c1=S	2	8	4	8	31*	11
C[C@@H]1CCCCO[C@@H](CN(C)S(=O)(=O)c2cccs2)[C@H](C)CN([C@H](C)CO)C(=O)c2cc(NC(=O)Nc3ccc(C(F)(F)F)cc3)ccc2O1	80*	8	7	13	13	3
CN(C)C(=O)c1ccc(-c2cccc(-c3nc(C(=O)N(C)C)cc4c3[C@H](CCO)N([S@@](=O)C(C)(C)C)C4)c2)cc1	2	17	-3	1	-1	2
COc1cc(CNCCCN2CCOCC2)cc(Br)c1OCc1ccc(Cl)cc1	29	99*	17	.	-10	-58
CC(C)c1ccc(Nc2c([N+](=O)[O-])c(=O)n(C)c3ccccc23)cc1	6	.	12	0	-5	-8
